This passage reports composite z-score and z-score results from PubChem BioAssay.

Each structure is given as a SMILES string. “And” between values parts separate entries of the source, which are not always exact repeats. Identical values can stand only once. The source made the active and inactive calls.

Assay [1] in a line: small molecules captured by biotinylated probe aFSTL3 – biochemical, small-molecule microarray, fluorescence 635/667, stem cell growth factor project, primary screen (AID 1064).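 Further: measures binding of the biotinylated anti-FSTL3 antibody to printed compounds.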 The note with it: higher = more signal.
The nature of assay [2]: binders from COS7 lysate, DM2A8 probe, primary screen, torsin A project, cell lysate, small-molecule microarray, fluorescence 635/667 (AID 1065). The following applies: higher = more signal, COS7 lysate expressing mutant human TOR1A.
Assay [3] in a line: small molecules captured by biotinylated probe aFGF2 – biochemical, small-molecule microarray, fluorescence 635/667, stem cell growth factor project, primary screen (AID 1067).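 Further: measures binding of biotinylated aFGF2 protein to printed compounds on slides; z-score merges feature fluorescence and signal-to-noise across triplicate slides.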 The note with it: higher = more signal.
Assay [4] is described as follows: small molecules captured by biotinylated probe aFGF10 – biochemical, small-molecule microarray, fluorescence 635/667, stem cell growth factor project, primary screen (AID 1071).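 Further: score merges 667 nm spot intensity and signal to noise from triplicate slides.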 The note with it: higher = more signal.
Assay [5] deals with Neurogenic locus notch homolog protein 2 (Homo sapiens) (UniProt Q04721). As to the kind of experiment: small molecules binding Notch2 protein – biochemical, small-molecule microarray, 635 nm fluorescence, stem cell growth factors, primary screen (AID 1073). The note with it: higher = more signal.
The target of assay [6] is Pro-neuregulin-1, membrane-bound isoform (Homo sapiens) (UniProt Q02297). As to the kind of experiment: small molecules binding neuregulin-1 protein – biochemical, small-molecule microarray, fluorescence 635/667, psychiatric disease protein project, primary screen (AID 1075).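 Further: score combines 667 nm spot fluorescence with signal to noise.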 The following applies: NRG1 binding, 635 nm fluorescence, higher = more signal.
Assay [7] concerns Neuregulin-1 EGF-like domain. As to the kind of experiment: small molecules binding NRG1 EGF domain – biochemical, small-molecule microarray, 635 nm fluorescence, primary screen (AID 1081).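 Further: binding of the protein to compounds printed on small-molecule microarray slides.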 The following applies: higher = more signal.
Assay [8] is described as follows: FRG1 expression reporter modulators in myotubes – cell-based, C2C12 myotubes, firefly/Renilla luciferase, luminescence, FRG1 inhibition for FSHD, primary screen (AID 1084). The note with it: FRG1 promoter luciferase, higher = more signal, called active from +8 up or from −8 down.
Assay [9] can be described thus: small molecules captured by biotinylated probe aFST – biochemical, small-molecule microarray, fluorescence 635/667, stem cell growth factor project, primary screen (AID 1086).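 Further: score merges 667 nm fluorescence with signal-to-noise of each printed compound spot.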 The note with it: higher = more signal.
Assay [10] in a line: binders of probe aHhip on microarray, primary screen, stem cell growth factor project, biochemical, small-molecule microarray, fluorescence 635/667 (AID 1087).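 Further: score merges spot fluorescence at 667nm with spot signal to noise ratio.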 The following applies: higher = more signal.
For assay [11], the system named is PRMT1 (protein arginine N-methyltransferase 1). Put plainly: small molecules binding arginine methyltransferase PRMT1 – biochemical, small-molecule microarray, 635 nm fluorescence, primary screen (AID 1088).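 Further: binding of Prmt1 protein to compounds spotted on small-molecule microarray slides.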 The note with it: higher = more signal.
Assay [12] in a line: growth effects on S. cerevisiae YJM789 – YJM789 clinical isolate, OD600, 24 h, basal, primary screen (AID 1089).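 Further: growth of clinical yeast isolate S. cerevisiae YJM 789 seeded 1000 cells per well; test concentration not given here.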 The following applies: higher = more signal, called active from +8 up or from −8 down.
Assay [13] can be described thus: S. pombe growth modifiers, basal conditions – strain 972, OD600, 24 h, no modulator, primary screen (AID 1090).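 Further: basal condition with compound alone and no growth modifier present; test concentration not given here.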 The note with it: S. pombe 972 growth, higher = more signal, called active from +8 up or from −8 down.
Assay [14] is described as follows: budding yeast growth modifiers under rapamycin – strain BY4716, OD600, 96 h, primary screen (AID 1091). Further: test concentration not given here. The following applies: S. cerevisiae BY4716 + rapamycin, higher = more signal, called active from +8 up or from −8 down.
Assay [15] concerns the target Torsin-1A-interacting protein 2 (Homo sapiens) (UniProt Q8NFQ8). Put plainly: small molecules binding lysate-expressed LULL1 – cell lysate, human LULL1 lysate, 635/667 nm fluorescence, primary screen (AID 1092).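 Further: probe is lysate of COS7 cells overexpressing human LULL1; score merges per-feature 667 nm fluorescence with signal-to-noise.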 The following applies: small-molecule microarray, hLULL1 lysate binding, 635 nm fluorescence; higher = more signal.
Assay [16] can be described thus: optical density change of DRC41 E. coli – strain DRC41, OD650, 24 h, E. coli filamentation project, primary screen (AID 1093).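 Further: MC1000 strain lacking acrAB efflux and sulA so SOS filamentation is blocked; test concentration not given here.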 The note with it: E. coli DRC41 growth, higher = more signal, called active from +8 up or from −8 down.
Assay [17] can be described thus: probe aLefty2 binding to arrayed compounds – biochemical, biotinylated probe, 635/667 nm fluorescence, primary screen (AID 1094).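 Further: score merges spot fluorescence near 667 nm with spot signal-to-noise ratio.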 The following applies: small-molecule microarray, higher = more signal.
For assay [18], the system named is Noggin (protein binding on small-molecule microarray). As to the kind of experiment: small molecules binding Noggin protein – biochemical, 635/667 nm fluorescence, primary screen (AID 1095).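 Further: score merges 667 nm feature fluorescence with signal to noise over triplicate slides.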 The note with it: 635 nm fluorescence, higher = more signal.
For assay [19], the target named is Neurogenic locus notch homolog protein 3 (Homo sapiens) (UniProt Q9UM47). Put plainly: small molecules binding NOTCH3 protein – biochemical, 635/667 nm fluorescence, primary screen (AID 1096). The note with it: small-molecule microarray, 635 nm fluorescence, higher = more signal.
Assay [20] in a line: probe aEGFR binding to arrayed compounds – biochemical, biotinylated probe, 635/667 nm fluorescence, primary screen (AID 1097).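 Further: probe is a biotinylated anti-EGFR antibody binding compounds printed on slides; score combines fluorescence near 667 nm and signal to noise of each spot.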 The following applies: small-molecule microarray, higher = more signal.

Chain of Neurogenic locus notch homolog protein 3 (Homo sapiens) (Q9UM47 whole entry, looked up): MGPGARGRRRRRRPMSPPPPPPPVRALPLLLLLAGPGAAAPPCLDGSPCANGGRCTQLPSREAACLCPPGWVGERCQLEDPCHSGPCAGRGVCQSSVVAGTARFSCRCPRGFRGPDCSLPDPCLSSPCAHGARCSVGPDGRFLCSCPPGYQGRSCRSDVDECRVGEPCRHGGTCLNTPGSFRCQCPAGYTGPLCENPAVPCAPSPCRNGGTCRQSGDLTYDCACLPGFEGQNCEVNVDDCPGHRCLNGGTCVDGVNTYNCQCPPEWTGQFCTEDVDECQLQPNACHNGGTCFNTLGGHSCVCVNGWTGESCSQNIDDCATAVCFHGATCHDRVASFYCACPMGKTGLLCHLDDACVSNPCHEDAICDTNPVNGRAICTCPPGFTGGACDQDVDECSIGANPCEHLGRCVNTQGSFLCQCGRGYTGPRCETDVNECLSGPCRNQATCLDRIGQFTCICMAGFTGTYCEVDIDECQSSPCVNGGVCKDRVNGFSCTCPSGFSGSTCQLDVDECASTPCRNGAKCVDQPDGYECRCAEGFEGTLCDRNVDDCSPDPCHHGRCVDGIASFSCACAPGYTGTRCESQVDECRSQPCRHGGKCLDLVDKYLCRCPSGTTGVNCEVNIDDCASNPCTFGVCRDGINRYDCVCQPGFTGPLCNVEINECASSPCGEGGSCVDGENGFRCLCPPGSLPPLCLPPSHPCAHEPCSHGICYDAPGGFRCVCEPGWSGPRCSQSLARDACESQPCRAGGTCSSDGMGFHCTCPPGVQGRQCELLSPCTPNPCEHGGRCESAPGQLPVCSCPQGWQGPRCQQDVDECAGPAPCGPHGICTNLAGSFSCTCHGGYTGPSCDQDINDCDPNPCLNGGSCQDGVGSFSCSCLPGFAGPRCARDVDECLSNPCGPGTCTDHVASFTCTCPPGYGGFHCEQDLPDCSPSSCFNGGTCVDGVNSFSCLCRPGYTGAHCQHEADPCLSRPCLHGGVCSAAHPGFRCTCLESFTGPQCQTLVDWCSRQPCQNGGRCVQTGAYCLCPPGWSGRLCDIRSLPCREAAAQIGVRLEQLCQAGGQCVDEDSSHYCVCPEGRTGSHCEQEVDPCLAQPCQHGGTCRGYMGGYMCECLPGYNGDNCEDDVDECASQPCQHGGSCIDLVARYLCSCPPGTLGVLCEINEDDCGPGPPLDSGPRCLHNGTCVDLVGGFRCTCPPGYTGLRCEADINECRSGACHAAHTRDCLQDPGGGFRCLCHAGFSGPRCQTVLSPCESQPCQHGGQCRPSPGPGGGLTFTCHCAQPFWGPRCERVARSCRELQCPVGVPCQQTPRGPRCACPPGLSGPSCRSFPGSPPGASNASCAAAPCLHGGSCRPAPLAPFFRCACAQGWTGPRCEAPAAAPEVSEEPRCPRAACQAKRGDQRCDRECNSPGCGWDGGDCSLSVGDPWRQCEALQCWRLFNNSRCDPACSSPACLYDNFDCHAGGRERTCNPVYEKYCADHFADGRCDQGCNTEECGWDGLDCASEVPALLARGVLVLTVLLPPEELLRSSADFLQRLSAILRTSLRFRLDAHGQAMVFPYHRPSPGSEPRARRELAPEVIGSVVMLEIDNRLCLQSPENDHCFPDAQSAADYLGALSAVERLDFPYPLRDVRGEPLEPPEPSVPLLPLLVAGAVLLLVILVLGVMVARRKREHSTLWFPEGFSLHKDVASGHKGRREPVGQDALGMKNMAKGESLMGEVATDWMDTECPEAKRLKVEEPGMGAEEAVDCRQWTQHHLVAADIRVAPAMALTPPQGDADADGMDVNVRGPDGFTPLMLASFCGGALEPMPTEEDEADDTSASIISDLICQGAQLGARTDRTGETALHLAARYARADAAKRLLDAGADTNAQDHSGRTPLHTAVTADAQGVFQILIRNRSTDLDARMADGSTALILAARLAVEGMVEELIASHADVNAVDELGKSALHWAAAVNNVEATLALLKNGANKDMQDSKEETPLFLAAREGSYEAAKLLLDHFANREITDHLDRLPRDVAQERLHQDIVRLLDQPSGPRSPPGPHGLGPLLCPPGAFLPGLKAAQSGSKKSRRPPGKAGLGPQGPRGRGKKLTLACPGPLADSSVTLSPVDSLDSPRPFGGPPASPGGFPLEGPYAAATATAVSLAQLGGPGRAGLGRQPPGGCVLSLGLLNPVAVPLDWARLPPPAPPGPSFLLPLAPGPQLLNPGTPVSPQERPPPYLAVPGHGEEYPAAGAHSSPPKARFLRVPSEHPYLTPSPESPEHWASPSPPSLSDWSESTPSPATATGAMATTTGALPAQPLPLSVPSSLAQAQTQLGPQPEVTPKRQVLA
Chain of Torsin-1A-interacting protein 2 (Homo sapiens) (Q8NFQ8 whole entry, looked up): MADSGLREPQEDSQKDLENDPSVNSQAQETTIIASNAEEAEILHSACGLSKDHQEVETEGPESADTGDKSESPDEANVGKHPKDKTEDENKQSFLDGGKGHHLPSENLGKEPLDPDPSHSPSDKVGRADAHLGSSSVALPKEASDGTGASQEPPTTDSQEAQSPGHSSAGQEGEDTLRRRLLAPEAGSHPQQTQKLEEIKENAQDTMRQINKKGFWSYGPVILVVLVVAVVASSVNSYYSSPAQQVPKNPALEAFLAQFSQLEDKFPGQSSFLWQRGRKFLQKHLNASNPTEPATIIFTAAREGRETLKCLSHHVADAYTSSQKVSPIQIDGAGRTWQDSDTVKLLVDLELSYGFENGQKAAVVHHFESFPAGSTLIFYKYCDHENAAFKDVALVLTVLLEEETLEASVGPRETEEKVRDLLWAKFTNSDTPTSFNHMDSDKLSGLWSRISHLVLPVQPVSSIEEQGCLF
Chain of Pro-neuregulin-1, membrane-bound isoform (Homo sapiens) (Q02297 whole entry, looked up, the tested form may be a part, canonical isoform): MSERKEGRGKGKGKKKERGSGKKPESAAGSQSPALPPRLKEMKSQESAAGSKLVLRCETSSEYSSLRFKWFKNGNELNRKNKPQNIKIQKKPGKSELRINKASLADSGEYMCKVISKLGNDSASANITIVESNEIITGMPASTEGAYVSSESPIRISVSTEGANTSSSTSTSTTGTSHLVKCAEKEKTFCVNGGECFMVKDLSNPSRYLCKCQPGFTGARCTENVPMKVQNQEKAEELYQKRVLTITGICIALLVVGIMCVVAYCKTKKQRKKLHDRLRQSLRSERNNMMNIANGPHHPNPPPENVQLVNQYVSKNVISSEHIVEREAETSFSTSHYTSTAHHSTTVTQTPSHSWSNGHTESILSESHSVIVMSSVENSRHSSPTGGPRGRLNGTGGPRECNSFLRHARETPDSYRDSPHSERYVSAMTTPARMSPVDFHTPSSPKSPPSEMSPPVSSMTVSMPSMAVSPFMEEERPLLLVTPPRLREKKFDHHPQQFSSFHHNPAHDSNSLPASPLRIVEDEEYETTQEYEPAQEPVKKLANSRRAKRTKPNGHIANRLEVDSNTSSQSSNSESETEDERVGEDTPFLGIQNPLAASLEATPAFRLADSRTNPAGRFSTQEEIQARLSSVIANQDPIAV

Consider `CC(CO)N1C(=O)[C@@H]2C3C(=O)OCCC=C[C@H]3OC23C=CCN(CCN2CCOCC2)C(=O)[C@@H]13` (stereo not given in full), for which the composite z-score in [1] was -0.316 and 0.246; in assay [2], -1.28 and 0.759; in assay [3], -0.166 and -0.085; in assay [4] it was -0.376 and -0.591; in assay [5], -0.0931 and 0.0406; in assay [6], -0.256 and 1.91. Further, the composite z-score in assay [7] was 0.678 and 0.666; in [9], 0.106 and 0.0417; in [10] it was -0.399 and -0.119; in assay [11], -0.353 and 1.34; in assay [15] it was -0.634 and 3.22; in [17], -0.186 and 0.166. Further, the composite z-score in assay [18] was -0.0409 and 0.0947; in assay [19], 0.331 and 0.465; in assay [20], -0.207 and -0.0046. Also, the z-score is 0.12 (inactive) and 0.497 (inactive) in assay [8]; 0.517 (inactive) and -1.32 (inactive) in assay [12]; -0.0581 (inactive) and -1.22 (inactive) in assay [13]; 0.565 (inactive) and -0.233 (inactive) in assay [14]; -0.381 (inactive) and -0.16 (inactive) in assay [16].
Take `COC(=O)C1=C(C)N(Cc2ccccc2)C2=C3C(=O)CCC[C@@H]3[C@@](O)(C(=O)OC)C(=O)N2[C@@H]1c1ccccc1`: the composite z-score is -0.438 and -0.212 in [1]; 0.999 and -0.117 in assay [2]; -0.122 and -0.0125 in [3]; 0.482 and 0.544 in assay [4]; 0.723 and 0.6 in assay [5]; -0.046 and -0.158 in assay [6]. Moreover, the composite z-score is 0.211 and 0.476 in assay [7]; 0.325 and 0.107 in [9]; 0.136 and -0.0994 in assay [10]; 0.749 and -0.121 in assay [11]; 0.0102 and 0.0556 in [15]; 0.182 and -0.0863 in assay [17]. In addition, the composite z-score in assay [18] is 0.637 and 0.433; in assay [19], 0.602 and -0.239; in assay [20], -0.177 and 0.108. Further, the z-score in assay [8] was -0.403 (inactive) and 0.0176 (inactive); in assay [12], 0.494 (inactive) and -0.978 (inactive); in assay [13], -1.66 (inactive) and -4.18 (inactive); in [14] it was -2.01 (inactive) and -2.52 (inactive); in assay [16], 0.821 (inactive) and 0.754 (inactive).
Take `C[N+](C)(C)CCCCCCNC(=O)[C@@H]1C[C@@H]2C(=O)N[C@@H](CCCC[N+](C)(C)C)C(=O)N2[C@@H]1c1ccc(O)cc1`: the composite z-score in assay [1] is 0.245 and -0.175; in assay [2], 0.0279 and -0.0321; in assay [3], -0.12 and -0.181; in assay [4], 0.0015 and -0.155; in [5], -0.423 and -0.213; in assay [6], 0.142 and 1.11. The composite z-score in [7] was 1.35 and 1.36; in [9] it was -0.12 and -0.0447; in [10], -0.206 and -0.266; in [11], 1 and 1.3; in [15] it was 0.611 and 2.02; in assay [17] it was -0.0356 and -0.117. For the same molecule, the composite z-score is 1.21 and 1.28 in assay [18]; 0.643 and 0.994 in [19]; -0.122 and -0.128 in [20]. The z-score is 0.403 (inactive) and 2.73 (inactive) in assay [8]; 0.272 (inactive) and 0.534 (inactive) in assay [12]; 0.352 (inactive) and 0.356 (inactive) in assay [13]; 0.02 (inactive) and 0.327 (inactive) in assay [14]; 0.392 (inactive) and -0.176 (inactive) in assay [16].
Regarding `CCOC(=O)c1ccc(NC(=O)O[C@H]2[C@H](OC(=O)Nc3ccccc3)[C@@H](OC(=O)Nc3ccccc3)[C@@H](OC)O[C@@H]2CO)cc1`, the composite z-score was 0.181 and 0.179 in [1]; 0.791 and 0.936 in assay [2]; 0.211 and 0.164 in assay [3]; 1.01 and 1.18 in assay [4]; 1.59 and 1.44 in assay [5]; 1.46 and 1.3 in assay [6]. For the same molecule, the composite z-score is 1.33 and 1.43 in assay [7]; 1.29 and 1.2 in assay [9]; 0.167 and 0.24 in assay [10]; 1.53 and 1.54 in assay [11]; 3.22 and 3.23 in assay [15]; 0.244 and 0.0626 in assay [17]. Further, the composite z-score is 0.893 and 0.71 in assay [18]; 1.02 and 1.08 in assay [19]; 0.145 and 0.11 in [20]. Besides, the z-score in assay [8] is 1.13 (inactive) and 0.183 (inactive); in [12], 1.77 (inactive) and 1.97 (inactive); in [13], 1.07 (inactive) and 1.71 (inactive); in assay [14] it was 4.37 (inactive) and 7.27 (inactive); in [16], -0.221 (inactive) and -1 (inactive).
